Reference: PubChem BioAssay AID624417 (National Center for Advancing Translational Sciences (NCATS), 2012)
Screen size: about 410,000 compounds; about 6,400 (1.6%) were called active. Not shown: some 20% with an inconclusive outcome. The call rests on the fitted dose curve; in most records, active means well fitted inhibition curve with a large enough effect; inconclusive means small, poorly fitted or top-dose-only effect; inactive means no such curve, though single readings can be large or run the other way. The entries come from a sample that favours actives as a whole. Entries that show only a call come without a potency.
Further: nearly all actives have a fitted effect of over 55% in size.
Potency means the concentration at half of the fitted maximal effect.

The compounds below were run against Glucagon-like peptide 1 receptor (Homo sapiens) (UniProt P43220) (assay: qHTS of GLP-1 Receptor Inverse Agonists (Inhibition Mode)). Details: HEK293 GLP-1R CRE-luciferase, luminescence, 24 h; series mostly up to 38.3 µM.
Glucagon-like peptide 1 receptor (Homo sapiens), sequence (P43220 whole entry, looked up): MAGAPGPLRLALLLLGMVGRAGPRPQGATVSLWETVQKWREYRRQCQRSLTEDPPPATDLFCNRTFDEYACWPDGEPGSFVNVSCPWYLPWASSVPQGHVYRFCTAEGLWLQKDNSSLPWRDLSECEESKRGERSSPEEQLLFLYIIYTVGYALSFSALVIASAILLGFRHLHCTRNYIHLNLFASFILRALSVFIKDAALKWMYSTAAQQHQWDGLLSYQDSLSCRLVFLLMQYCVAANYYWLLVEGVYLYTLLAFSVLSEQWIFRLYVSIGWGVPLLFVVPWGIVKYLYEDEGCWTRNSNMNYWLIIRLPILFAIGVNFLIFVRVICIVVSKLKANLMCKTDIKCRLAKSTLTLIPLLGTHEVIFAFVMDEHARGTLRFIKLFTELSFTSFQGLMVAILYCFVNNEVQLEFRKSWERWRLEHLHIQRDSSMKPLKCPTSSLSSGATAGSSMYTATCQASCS
From the text: The overall goal of this project was to develop a novel assay for discovering small molecule ligands for class B1 G protein-coupled receptors (GPCRs). Very few agonists (or inverse agonists in inhibition mode) with generally weak activity for this entire group of physiologically important receptors are known to date. To establish proof-of-principle that this critical bottleneck can be overcome with a suitable screening approach, our studies focused on the class B1 receptor for glucagon-like peptide-1 (GLP-1R), a potential therapeutic target for diabetes and neurodegenerative disease. The assay was developed using a cell-based functional readout. Toward this goal, stably transfected HEK293 cell clones were established that co-express (i) a cAMP-responsive luciferase reporter gene, and (ii) constitutively active GLP-1R that upon ligand interaction inhibit (inverse agonists) the luciferase activity. In addition, two control cell lines were developed: (i) one that express only the cAMP-responsive reporter gene to enable initial exclusion of GLP-1R independent effects of candidate probes; and (ii) one with the reported gene cloned with another constitutively active orphan receptor GPR119 to enable exclusion of GLP-1R independent inhibitor effects of candidate inverse agonists. To that end, this assay was optimized for 1536-well format and screened against the MLSMR. […] NIH Molecular Libraries Probe Production Network [MLPCN] NIH Chemical Genomics Center [NCGC] Grant: NS064851 PI Name: Martin Beinborn, Tufts Medical Center
Six ul of cell suspension (200 cells/uL in DMEM + 10% Nu serum + 1% pen-strep) is dispensed in a white solid 1536-well plate. The plates are incubated for 12 hours at 37 deg C at 5% CO2 followed by addition of 23 nL compounds. After 24 hr incubation at 37 deg C and 5% CO2, 3 uL of luciferase assay detection reagent is added. A luminescence read is obtained on the PerkinElmer Viewlux after 12 min incubation at room temperature.
For Cc1ccc(OC(=O)N(C)C[C@@H]2OCc3cnnn3CCCC(=O)N([C@H](C)CO)C[C@@H]2C)cc1, the Potency was “inactive”. CC1=C(C(=O)Nc2ccccc2)S(=O)(=O)CCO1 was tested, and the Potency was 10 µM (active). In the case of COC(=O)C1=C(c2ccccc2OCc2ccccc2)C[C@@H]2CC[C@H]1N2C(=O)NCc1ccc(OC)cc1, the Potency is reported as “inactive”. In the case of COc1cccc(-c2nc3ccc(N4CCN(C)CC4)cc3[nH]2)c1, the Potency is reported as 1.12 µM (active). For COc1cc(-n2c(=S)[nH]c3ccc(C)cc3c2=O)c(Cl)cc1Cl, the Potency was 12.6 µM (active). With S=C(NCCc1ccccc1)N1Cc2cc(N3CCOCC3)ccc2-n2nncc2C1 the Potency was “inactive”. For COc1ccc(NC(=O)N2Cc3ccccc3-n3nncc3C2)cc1, the Potency was “inactive”. COC(=O)C1=C(c2ccc(-c3ccccc3)c(F)c2)C[C@@H]2CC[C@H]1N2C(=O)NCc1ccc(F)cc1 was tested, and the Potency was “inactive”. In the case of O=Cc1cn(Cc2ccc(F)cc2Cl)c2ccccc12, the Potency is reported as 10 µM (active). With CCOC(=O)CNC(=O)N1Cc2cc(N3CCCCC3)ccc2-n2nncc2C1 the Potency was “inactive”. CC(=O)C1(O)CCC2C3CCC4=C(Cl)C(=O)CCC4(C)C3CCC21C (stereo not given) was tested, and the Potency was “inactive”. With COc1cccc(C(=O)Nc2ccc(-c3cc(C(F)(F)F)nn3-c3ccccc3)cc2)c1 the Potency was 7.94 µM [GLP-1R form is constitutively active] (active). With COc1ccc2c(c1)NP(=S)(c1ccccc1)N2 (stereo not given) the Potency was “inactive”. COC(=O)CN(CCCl)P1(=O)OCCCN1CCCl (stereo not given) was tested, and the Potency was “inactive”. In the case of CC=C(C)C(=O)OC1CCN2CC=C(COC(=O)C(O)(C(C)OC)C(C)(C)O)C12 (stereo not given), the Potency is reported as “inactive”. With Clc1ccc(Cl)c(Oc2ccc(Oc3nc(Cl)ccc3Cl)cc2)n1 the Potency was “inactive”. With CC(=O)NCC1=C(c2ccc3ccccc3c2)C[C@@H]2CC[C@H]1N2Cc1ccco1 the Potency was “inactive”. With O=C1C2CCN(CC2)C1(CO)CO the Potency was “inactive”. With Cc1ccc(S(=O)(=O)N(C)c2ccc(C(=O)NCC3(N(C)C)CCCCC3)cc2)cc1 the Potency was 3.16 µM [GLP-1R form is constitutively active] (active). For CC1=C(C(=O)Nc2ccccc2)SCCO1, the Potency was “inactive”. With O=C(CCN1CCCCC1)NCC(=O)Nc1ccc(Br)cc1C(=O)c1ccccc1 the Potency was “inactive”. CC(C)CN1Cc2cc(N3CCCCC3)ccc2-n2nncc2C1 was tested, and the Potency was “inactive”. For C=C(C)C1(CCCC)C(=O)NC(=S)NC1=O, the Potency was “inactive”. With Oc1ccc2c3c1OC1[C@H](O)CC[C@@]4(O)[C@@H](C2)N(CC2CC2)CC[C@]314 (stereo not given in full) the Potency was “inactive”. With COC(=O)C1=C(c2ccc(OCc3ccccc3)cc2)C[C@@H]2CC[C@H]1N2C(=O)NCc1cccc(F)c1 the Potency was 4.47 µM (active). With Cc1ccc(CN2CCCC(C(=O)c3ccc4c(c3)OCO4)C2)cc1C (stereo not given) the Potency was 11.2 µM (active). For CCC(=O)OC(Cc1ccccc1)(c1ccccc1)C(C)CN(C)C (stereo not given), the Potency was “inactive”. With O=C(CN1CCCCC1)Nc1ccc(Br)cc1C(=O)c1ccccc1Cl the Potency was 10 µM [GLP-1R form is constitutively active] (active). O=C(NC1CCCCC1)N1Cc2cc(N3CCCCC3)ccc2-n2nncc2C1 was tested, and the Potency was “inactive”. With CC1CNCCN1c1ccc(Cl)cc1 (stereo not given) the Potency was “inactive”. For CCN1C(=O)NC(=O)C2(CCCC2)C1=O, the Potency was “inactive”. In the case of CCC(C)(O)C(=O)OC1C(=O)OC2CC3C(C)=CC(=O)C(O)C3(C)C3C4(O)OCC23C1C(C)C4O (stereo not given), the Potency is reported as “inactive”. In the case of CC(=O)c1ccc(-c2ccc(Cn3c(C)nc4cc(N)c(C)nc43)cc2)cc1, the Potency is reported as “inactive”. In the case of CC12CCC3C(CCC4CC(=O)CCC43C)C1CC(=NO)C2=O (stereo not given), the Potency is reported as “inactive”. In the case of O=c1c2ccccc2nc(/C=C/c2ccco2)n1-c1ccccc1O, the Potency is reported as 11.2 µM (active). For Cc1nc2ccc(N3CCN(C)CC3)cc2nc1C, the Potency was “inactive”. With CC(=O)Nc1cc(-c2cccc(CO)c2)cn2c(-c3cccc(C(F)(F)F)c3)cnc12 the Potency was “inactive”. CCn1cc(CN2CCCC(C(=O)c3cccc(C(F)(F)F)c3)C2)cn1 (stereo not given) was tested, and the Potency was “inactive”. For COc1ccc(C2CC(c3cccs3)=NN2c2nc(C)c(C(C)=O)s2)cc1OC (stereo not given), the Potency was “inactive”. For CC1CCCN1CCC(C(N)=O)(c1ccccc1)c1ccccc1 (stereo not given), the Potency was “inactive”. With COc1ccc(-c2nn(CCC#N)cc2C(=O)Nc2ccc(C(C)=O)cc2)cc1 the Potency was “inactive”. In the case of CCOC(=O)[C@]12Cc3ccccc3[C@H]1N(C1CCCCC1)C(=O)c1cc(OC)ccc12, the Potency is reported as 5.62 µM (active). With O=C(C1CCN(S(=O)(=O)c2ccc(Br)s2)CC1)N1CCN(c2ccccc2)CC1 the Potency was “inactive”. c1ccc(N2Cc3ccccc3-n3nncc3C2)nc1 was tested, and the Potency was “inactive”. With COC1=CC=C2[C@H]3Cc4ccc(OC)c5c4[C@@]2(CCN3C)C1O5 (stereo not given in full) the Potency was “inactive”. For COC(=O)C[C@H]1CC[C@H]2NC[C@@H](O)COC[C@@H]2O1, the Potency was “inactive”. In the case of CC1CC=CCC12C(=O)NC(=S)NC2=O (stereo not given), the Potency is reported as “inactive”. In the case of CCOC(=O)c1cccc(C2=C(CNC(=O)c3ccncc3)[C@H]3CC[C@@H](C2)N3Cc2ccccc2)c1, the Potency is reported as “inactive”. In the case of C[C@]12CCC3C(CC[C@H]4[C@H](O)[C@H](O)CC[C@]34C)C1CC[C@@H]2O (stereo not given in full), the Potency is reported as “inactive”. For COC1C(O)C(C)OC(OC2CCC3(C=O)C(CCC4C3CCC3(C)C(C5=CC(=O)OC5)CCC43O)C2)C1O (stereo not given), the Potency was “inactive”. In the case of CCCCOc1ccc(C(=O)N2CC(=O)Nc3ccc(Br)cc3C2c2ccc(F)cc2)cc1 (stereo not given), the Potency is reported as 10 µM [GLP-1R form is constitutively active] (active). In the case of O=C1NC(=O)C(CCOc2ccccc2)(CCc2ccccc2)C(=O)N1, the Potency is reported as “inactive”. COC(=O)C1=C(c2ccc(OCc3ccccc3)cc2)C[C@@H]2CC[C@H]1N2C(=O)NCc1ccc(Cl)cc1 was tested, and the Potency was “inactive”. O=c1c2ccccc2nc(/C=C/c2ccc(F)cc2)n1-c1ccccc1O was tested, and the Potency was “inactive”. For CC1([N+](=O)[O-])COP(=O)(Nc2ccc(F)cc2)OC1 (stereo not given), the Potency was “inactive”. In the case of Cc1ccsc1C(=O)C1CCCN(Cc2ccc(O)cc2)C1 (stereo not given), the Potency is reported as “inactive”. For Cn1cc(/C=C/c2nc3ccccc3c(=O)n2-c2ccccc2)c2ccccc21, the Potency was “inactive”. With O=C(COC(=O)c1ccccc1)Nc1ccc(Cl)cc1C(=O)c1ccccc1 the Potency was “inactive”. C[C@]12CCCCC1=CC(=O)C1C2CC[C@@]2(C)C1C[C@@H](F)[C@@H]2O (stereo not given in full) was tested, and the Potency was “inactive”. With COc1ccc(C(=O)C2CCCN(Cc3ccc(C)s3)C2)cc1OC (stereo not given) the Potency was “inactive”. In the case of O=c1c2ccccc2nc(CBr)n1-c1ccc(Cl)cc1, the Potency is reported as “inactive”. For CSCCC(c1nnnn1C(C)(C)C)N1CCC(n2c(=O)[nH]c3ccccc32)CC1 (stereo not given), the Potency was “inactive”. CC12CCC(O)CC1CCC1C2CCC2(C)C(C(=O)CC(O)C(F)(F)F)CCC12 (stereo not given) was tested, and the Potency was “inactive”. COC(=O)C1=C(c2cccc(OCc3ccccc3)c2)C[C@@H]2CC[C@H]1N2C(=O)NCc1ccc(Br)cc1 was tested, and the Potency was 12.6 µM (active). C[C@H]1CN([C@@H](C)CO)C(=O)CCCn2nncc2CO[C@H]1CN(C)C(=O)Oc1cccc2ccccc12 was tested, and the Potency was “inactive”. O=C1C2(Cl)C3(Cl)C4(Cl)C(Cl)(Cl)C5(Cl)C3(Cl)C1(Cl)C5(Cl)C24Cl (stereo not given) was tested, and the Potency was 4.47 µM (active). With CCC1(CC(C)c2ccccc2)C(=O)NC(=O)NC1=O (stereo not given) the Potency was “inactive”. In the case of O=C1NCN(c2ccccc2)C12CCN(C(c1cccs1)c1nnnn1C1CCCCC1)CC2 (stereo not given), the Potency is reported as “inactive”. For COC(=O)C1=C(c2ccc(F)cc2OCc2ccccc2)C[C@@H]2CC[C@H]1N2C(=O)NCc1ccc(Cl)cc1, the Potency was “inactive”. In the case of O=P(OC1=CCCCC1)(c1ccccc1)c1ccccc1, the Potency is reported as “inactive”. CCOC(=O)C1(Cc2ccc(Cl)cc2)CCN(C(C)CCn2cccn2)CC1 (stereo not given) was tested, and the Potency was 7.94 µM [GLP-1R form is constitutively active] (active). With O=c1c2ccccc2[nH]c(=S)n1-c1cccc(Cl)c1 the Potency was “inactive”. In the case of O=C1NC(=O)C(Cc2ccccc2)C(=O)N1, the Potency is reported as “inactive”. In the case of CC(=CCOc1ccc2ccc(=O)oc2c1)C1=CC(=O)C(C)(C)O1, the Potency is reported as 2.24 µM (active). For CC1C(=O)OC2CCN3CC=C(COC(=O)C(C)(O)C1(C)O)C23 (stereo not given), the Potency was “inactive”. CCOc1ccc(CC(=O)NCCc2csc3nc(-c4ccccc4F)nn23)cc1 was tested, and the Potency was “inactive”. In the case of COc1ccc(C2C=C(C)Oc3c2c(=O)oc2ccccc32)cc1OC (stereo not given), the Potency is reported as “inactive”. In the case of COc1ccc(NC(=O)c2cn(CCC#N)nc2-c2ccc([N+](=O)[O-])cc2)cc1, the Potency is reported as “inactive”. In the case of C[C@H]1CN([C@@H](C)CO)C(=O)CCCn2nncc2CO[C@H]1CN(C)C(=O)Oc1ccccc1, the Potency is reported as “inactive”. For COc1cc(C(=O)N2Cc3ccc(Br)cc3-n3nncc3C2)cc(OC)c1OC, the Potency was “inactive”.
